Each structure is given as a SMILES string. Records with an inconclusive call do not appear. Calls of active or inactive are those of the source. The calls were made as follows: active = hit-call score of the fitted dose curve at least 0.9, where 1 is the maximum; inconclusive = response in the unintended direction; inactive = score below 0.9.

As usually defined, the AC50 is the concentration at which the activity in the assay is half-maximal.

For experiment [1], the target named is human Peroxisome Proliferator-activated Receptor alpha (PPARa), PPARA (gene 5465) (UniProt Q07869). Put plainly: ATG_PPARa_TRANS: Attagene TRANS-FACTORIAL HepG2 Assay for human Peroxisome Proliferator-activated Receptor alpha (PPARa) (AID 2283001).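 As to AC50: potency for gain of reporter signal over DMSO so agonist or activator.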 A digest of the protocol:
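Exposure: 24 h, transiently transfected HepG2 cells. Endpoint: GAL4-UAS reporter mRNA, RT-PCR with capillary electrophoresis fluorescence. Baseline: DMSO; increases fitted.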

In experiment [2] the target is Peroxisome proliferator-activated receptor gamma (Homo sapiens) (UniProt P37231). Put plainly: ATG_PPARg_TRANS: Attagene TRANS-FACTORIAL HepG2 Assay for human Peroxisome Proliferator-activated Receptor-gamma (PPARg) (AID 2283007). The method, boiled down: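 Gain-of-signal endpoint relative to DMSO, derived from reporter mRNA levels quantified by RT-PCR and capillary electrophoresis. Cells were HepG2 transiently expressing a chimeric NR-Gal4 construct with GAL4-UAS reporters, exposed to chemicals for 24 h.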

Experiment [3] concerns the target human RAR-related Orphan Receptor beta (RORb), RORB (gene 6096) (UniProt Q92753). Put plainly: ATG_RORb_TRANS: Attagene TRANS-FACTORIAL HepG2 Assay for human RAR-related Orphan Receptor beta (RORb) (AID 2283010). A digest of the protocol: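 Multiplexed transcription-factor reporter assay: HepG2 cells transiently carrying NR-Gal4/GAL4-UAS constructs, 24 h treatment, mRNA quantified by RT-PCR plus capillary electrophoresis fluorescence; activity scored as induction over DMSO.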

The target in experiment [4] is human RAR-related Orphan Receptor gamma (RORg), RORC (gene 6097) (UniProt P51449). Put plainly: ATG_RORg_TRANS: Attagene TRANS-FACTORIAL HepG2 Assay for human RAR-related Orphan Receptor gamma (RORg) (AID 2283011). A digest of the protocol:
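Readout: reporter transcript induction (RT-PCR, fluorescent primer extension, capillary electrophoresis) after 24 h compound exposure of transiently transfected HepG2 cells carrying a RORg-Gal4 chimera and GAL4-UAS reporters; DMSO served as baseline, with increasing signal fitted.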

The target in experiment [5] is human Retinoid X Receptor beta (RXRb), RXRB (gene 6257) (UniProt P28702). Briefly: ATG_RXRb_TRANS: Attagene TRANS-FACTORIAL HepG2 Assay for human Retinoid X Receptor beta (RXRb) (AID 2283013). A digest of the protocol: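 After a 24 h incubation with test chemical, transfected HepG2 cells carrying NR-Gal4 fusions and GAL4-UAS reporter transcription units yield RNA whose reporter cDNA is FAM-labelled, HpaI-cut and sized by capillary electrophoresis; increases over DMSO are scored.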

Experiment [6] has as its target Nuclear receptor subfamily 1 group I member 2 (Homo sapiens) (UniProt O75469). Briefly: ATG_PXR_TRANS: Attagene TRANS-FACTORIAL HepG2 Assay for human Pregnane X Receptor (PXR) (AID 2283008). The method, boiled down:
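Trans-factorial format: exogenous NR-Gal4 fusion activity, not endogenous factor, in transfected human HepG2 liver cells. After 24 h dosing, RNA isolated, reverse-transcribed, amplified and resolved by capillary electrophoresis; induction scored versus DMSO.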

Experiment [7] has as its target human Thyroid Receptor alpha (THRa1), THRA (gene 7067) (UniProt P10827). Briefly: ATG_THRa1_TRANS: Attagene TRANS-FACTORIAL HepG2 Assay for human Thyroid Receptor alpha (THRa1) (AID 2283014). The method, boiled down:
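HepG2 cells transiently transfected with multiplexed GAL4-UAS reporter units for exogenous chimeric THRa1-Gal4; reporter mRNA measured 24 h after dosing by RT-PCR, 6-FAM labelling, HpaI digestion and capillary electrophoresis. Gain-of-signal fitted versus DMSO baseline.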

The target in experiment [8] is human Retinoic Acid Receptor beta (RARb), RARB (gene 5915) (UniProt P10826). Briefly: ATG_RARb_TRANS: Attagene TRANS-FACTORIAL HepG2 Assay for human Retinoic Acid Receptor beta (AID 2283004). A digest of the protocol:
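HepG2 cells transiently transfected with multiplexed GAL4-UAS reporter units expressing chimeric NR–Gal4 fusions; 24 h compound exposure. Reporter mRNA quantified by RT-PCR, 6-FAM labelling, HpaI digestion and capillary electrophoresis; gain-of-signal fitted against DMSO baseline.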

For experiment [9], the target named is Retinoic acid receptor alpha (Homo sapiens) (UniProt P10276). Briefly: ATG_RARa_TRANS: Attagene TRANS-FACTORIAL HepG2 Assay for human Retinoic Acid Receptor alpha (RARa) (AID 2283005). The method, boiled down: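 HepG2 cells transiently transfected with multiple reporter units expressing chimeric RARα-GAL4 fusion, with GAL4-UAS-driven reporters. After 24 h compound exposure, reporter mRNA induction quantified by RT-PCR and capillary electrophoresis with fluorescent labeling; gain-of-signal fitted relative to DMSO control.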

The target in experiment [10] is human Retinoic Acid Receptor gamma (RARg), RARG (gene 5916) (UniProt P13631). Briefly: ATG_RARg_TRANS: Attagene TRANS-FACTORIAL HepG2 Assay for human Retinoic Acid Receptor gamma (RARg) (AID 2283009). The method, boiled down:
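Gain-of-signal relative to DMSO is reported from fluorescent capillary electrophoresis of RT-PCR reporter products. These came from HepG2 cells expressing transfected RARg-GAL4 chimeras with UAS reporters, harvested 24 h after dosing.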

In experiment [11] the target is Retinoic acid receptor RXR-alpha (Homo sapiens) (UniProt P19793). Put plainly: ATG_RXRa_TRANS: Attagene TRANS-FACTORIAL HepG2 Assay for human Retinoid X Receptor alpha (RXRa) (AID 2283012). A digest of the protocol:
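Chimeric NR-GAL4 trans-activation in HepG2, 24 h treatment; reporter transcripts quantified by fluorescence on capillary electrophoresis, analysed for upward change from DMSO.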

Experiment [12] concerns the target human Peroxisome Proliferator-activated Receptor delta (PPARd), PPARD (gene 5467) (UniProt Q03181). Put plainly: ATG_PPARd_TRANS: Attagene TRANS-FACTORIAL HepG2 Assay for human Peroxisome Proliferator-activated Receptor delta (PPARd) (AID 2283002). The method, boiled down:
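Measured quantity: GAL4-UAS reporter transcript induction in HepG2 after 24 h chemical dosing, with NR-Gal4 chimeras supplied by transient transfection. Detection by RT-PCR and capillary electrophoresis; upward fit against DMSO.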

Sequence of Retinoic acid receptor alpha (Homo sapiens) (P10276 whole entry, looked up, the tested form may be a part): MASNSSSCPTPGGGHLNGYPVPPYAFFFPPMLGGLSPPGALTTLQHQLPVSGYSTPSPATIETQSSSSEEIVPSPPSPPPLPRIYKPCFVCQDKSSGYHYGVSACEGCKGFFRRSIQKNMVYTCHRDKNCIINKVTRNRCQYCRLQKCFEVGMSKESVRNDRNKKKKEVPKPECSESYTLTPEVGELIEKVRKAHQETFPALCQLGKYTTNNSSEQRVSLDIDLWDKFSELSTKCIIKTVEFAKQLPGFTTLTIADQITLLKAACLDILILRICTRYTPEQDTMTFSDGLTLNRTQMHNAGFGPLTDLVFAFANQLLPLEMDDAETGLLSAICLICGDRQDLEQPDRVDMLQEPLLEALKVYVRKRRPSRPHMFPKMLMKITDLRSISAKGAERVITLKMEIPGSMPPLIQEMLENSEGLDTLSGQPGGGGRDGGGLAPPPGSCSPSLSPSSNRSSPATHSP
Sequence of Nuclear receptor subfamily 1 group I member 2 (Homo sapiens) (O75469 whole entry, looked up, the tested form may be a part): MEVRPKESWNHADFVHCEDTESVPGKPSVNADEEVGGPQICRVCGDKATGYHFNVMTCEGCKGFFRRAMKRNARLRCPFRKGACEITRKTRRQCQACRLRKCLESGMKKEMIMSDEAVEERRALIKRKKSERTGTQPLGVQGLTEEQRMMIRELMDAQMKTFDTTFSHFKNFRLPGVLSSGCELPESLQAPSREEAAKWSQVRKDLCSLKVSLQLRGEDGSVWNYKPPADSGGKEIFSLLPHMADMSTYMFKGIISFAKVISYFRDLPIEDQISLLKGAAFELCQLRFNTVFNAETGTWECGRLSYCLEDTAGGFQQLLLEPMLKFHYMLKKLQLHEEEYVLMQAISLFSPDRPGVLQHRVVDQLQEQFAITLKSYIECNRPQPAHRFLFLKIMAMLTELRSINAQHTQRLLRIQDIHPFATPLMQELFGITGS
Sequence of human Retinoic Acid Receptor beta (RARb), RARB (gene 5915) (P10826 whole entry, looked up, the tested form may be a part): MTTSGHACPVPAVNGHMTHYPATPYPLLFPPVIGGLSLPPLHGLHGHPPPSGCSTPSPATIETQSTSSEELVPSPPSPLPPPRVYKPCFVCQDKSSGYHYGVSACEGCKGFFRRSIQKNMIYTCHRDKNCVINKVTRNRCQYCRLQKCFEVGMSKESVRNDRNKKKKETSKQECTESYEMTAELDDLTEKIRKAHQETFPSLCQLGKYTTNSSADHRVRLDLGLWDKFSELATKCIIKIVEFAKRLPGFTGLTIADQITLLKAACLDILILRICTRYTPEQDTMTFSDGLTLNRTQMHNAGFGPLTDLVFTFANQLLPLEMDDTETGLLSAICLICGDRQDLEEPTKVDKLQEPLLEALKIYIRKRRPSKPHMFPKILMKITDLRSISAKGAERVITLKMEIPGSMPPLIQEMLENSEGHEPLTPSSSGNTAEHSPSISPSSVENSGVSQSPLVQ
Sequence of human RAR-related Orphan Receptor beta (RORb), RORB (gene 6096) (Q92753 whole entry, looked up, the tested form may be a part): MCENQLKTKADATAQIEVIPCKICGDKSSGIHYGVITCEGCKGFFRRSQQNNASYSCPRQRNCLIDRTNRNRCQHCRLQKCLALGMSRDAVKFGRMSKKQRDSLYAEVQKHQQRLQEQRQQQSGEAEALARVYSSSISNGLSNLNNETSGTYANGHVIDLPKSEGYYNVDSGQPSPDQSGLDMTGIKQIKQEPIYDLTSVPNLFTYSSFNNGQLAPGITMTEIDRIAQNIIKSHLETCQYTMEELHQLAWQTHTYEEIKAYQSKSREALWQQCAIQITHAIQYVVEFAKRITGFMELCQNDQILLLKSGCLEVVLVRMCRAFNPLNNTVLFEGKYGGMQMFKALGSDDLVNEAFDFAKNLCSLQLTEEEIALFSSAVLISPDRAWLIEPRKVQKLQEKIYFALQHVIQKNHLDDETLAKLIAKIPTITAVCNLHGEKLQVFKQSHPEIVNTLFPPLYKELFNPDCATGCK
Sequence of Peroxisome proliferator-activated receptor gamma (Homo sapiens) (P37231 whole entry, looked up, the tested form may be a part): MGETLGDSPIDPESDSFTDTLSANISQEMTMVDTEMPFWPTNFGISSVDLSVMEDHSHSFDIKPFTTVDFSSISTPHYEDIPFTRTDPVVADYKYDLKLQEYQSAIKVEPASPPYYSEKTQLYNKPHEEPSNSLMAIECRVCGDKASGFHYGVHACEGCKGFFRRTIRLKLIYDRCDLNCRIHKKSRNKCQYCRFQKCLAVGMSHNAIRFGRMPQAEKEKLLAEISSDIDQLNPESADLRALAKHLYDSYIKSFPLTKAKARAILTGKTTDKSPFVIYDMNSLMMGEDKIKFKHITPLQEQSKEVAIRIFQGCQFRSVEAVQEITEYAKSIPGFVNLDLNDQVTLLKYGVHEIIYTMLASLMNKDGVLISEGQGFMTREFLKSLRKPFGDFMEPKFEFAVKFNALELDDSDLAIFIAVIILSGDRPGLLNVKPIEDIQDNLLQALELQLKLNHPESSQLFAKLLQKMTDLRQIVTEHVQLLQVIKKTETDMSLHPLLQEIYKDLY
Sequence of human Peroxisome Proliferator-activated Receptor alpha (PPARa), PPARA (gene 5465) (Q07869 whole entry, looked up, the tested form may be a part): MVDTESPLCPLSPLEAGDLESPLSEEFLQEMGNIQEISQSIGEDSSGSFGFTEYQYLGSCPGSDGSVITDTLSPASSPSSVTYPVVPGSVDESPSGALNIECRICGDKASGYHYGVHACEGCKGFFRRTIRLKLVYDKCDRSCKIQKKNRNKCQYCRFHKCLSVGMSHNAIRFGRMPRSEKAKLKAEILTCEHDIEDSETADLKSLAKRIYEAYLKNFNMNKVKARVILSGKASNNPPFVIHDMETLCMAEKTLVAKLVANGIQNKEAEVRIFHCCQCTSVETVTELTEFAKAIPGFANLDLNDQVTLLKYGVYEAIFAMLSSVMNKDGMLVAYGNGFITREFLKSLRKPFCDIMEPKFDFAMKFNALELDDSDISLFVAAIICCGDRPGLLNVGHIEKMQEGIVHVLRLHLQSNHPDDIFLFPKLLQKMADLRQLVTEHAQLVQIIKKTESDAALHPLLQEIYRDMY
Sequence of human RAR-related Orphan Receptor gamma (RORg), RORC (gene 6097) (P51449 whole entry, looked up, the tested form may be a part): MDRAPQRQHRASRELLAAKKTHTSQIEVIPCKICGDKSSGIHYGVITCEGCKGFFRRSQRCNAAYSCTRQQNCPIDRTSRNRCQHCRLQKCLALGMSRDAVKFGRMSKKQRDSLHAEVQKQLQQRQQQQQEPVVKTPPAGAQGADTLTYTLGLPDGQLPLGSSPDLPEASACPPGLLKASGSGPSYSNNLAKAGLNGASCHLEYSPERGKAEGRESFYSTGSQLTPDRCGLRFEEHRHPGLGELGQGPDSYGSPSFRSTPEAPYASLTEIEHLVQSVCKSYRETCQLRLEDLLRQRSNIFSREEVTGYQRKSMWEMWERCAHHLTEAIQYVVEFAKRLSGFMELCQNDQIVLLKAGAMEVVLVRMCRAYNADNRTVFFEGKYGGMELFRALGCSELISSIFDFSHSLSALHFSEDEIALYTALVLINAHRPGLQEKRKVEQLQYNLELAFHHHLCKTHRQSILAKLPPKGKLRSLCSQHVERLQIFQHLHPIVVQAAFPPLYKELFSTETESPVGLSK
Sequence of human Thyroid Receptor alpha (THRa1), THRA (gene 7067) (P10827 whole entry, looked up, the tested form may be a part): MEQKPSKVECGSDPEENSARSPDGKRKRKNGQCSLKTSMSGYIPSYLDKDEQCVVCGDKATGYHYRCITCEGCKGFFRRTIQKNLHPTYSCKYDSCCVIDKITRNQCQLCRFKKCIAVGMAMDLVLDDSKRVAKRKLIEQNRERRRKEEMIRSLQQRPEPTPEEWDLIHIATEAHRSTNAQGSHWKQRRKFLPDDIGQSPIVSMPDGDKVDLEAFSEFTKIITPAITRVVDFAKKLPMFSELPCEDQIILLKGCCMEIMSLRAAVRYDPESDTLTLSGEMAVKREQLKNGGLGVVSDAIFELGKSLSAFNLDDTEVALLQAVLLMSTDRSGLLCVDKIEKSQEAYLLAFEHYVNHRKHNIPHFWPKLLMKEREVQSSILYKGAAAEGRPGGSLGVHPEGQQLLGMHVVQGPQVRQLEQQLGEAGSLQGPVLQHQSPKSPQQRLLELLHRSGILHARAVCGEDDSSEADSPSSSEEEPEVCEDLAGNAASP
Sequence of human Retinoic Acid Receptor gamma (RARg), RARG (gene 5916) (P13631 whole entry, looked up, the tested form may be a part): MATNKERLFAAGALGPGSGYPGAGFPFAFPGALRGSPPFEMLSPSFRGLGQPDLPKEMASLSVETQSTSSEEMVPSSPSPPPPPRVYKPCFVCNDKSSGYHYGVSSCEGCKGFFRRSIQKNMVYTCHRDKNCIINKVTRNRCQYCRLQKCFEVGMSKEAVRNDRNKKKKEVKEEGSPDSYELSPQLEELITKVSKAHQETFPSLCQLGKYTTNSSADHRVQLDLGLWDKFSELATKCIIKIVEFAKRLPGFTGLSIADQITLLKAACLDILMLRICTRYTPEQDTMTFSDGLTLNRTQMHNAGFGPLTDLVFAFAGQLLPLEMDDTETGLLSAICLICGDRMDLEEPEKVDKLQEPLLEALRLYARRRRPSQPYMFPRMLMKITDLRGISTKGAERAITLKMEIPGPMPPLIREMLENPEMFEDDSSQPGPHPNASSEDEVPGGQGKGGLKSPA
Sequence of human Retinoid X Receptor beta (RXRb), RXRB (gene 6257) (P28702 whole entry, looked up, the tested form may be a part): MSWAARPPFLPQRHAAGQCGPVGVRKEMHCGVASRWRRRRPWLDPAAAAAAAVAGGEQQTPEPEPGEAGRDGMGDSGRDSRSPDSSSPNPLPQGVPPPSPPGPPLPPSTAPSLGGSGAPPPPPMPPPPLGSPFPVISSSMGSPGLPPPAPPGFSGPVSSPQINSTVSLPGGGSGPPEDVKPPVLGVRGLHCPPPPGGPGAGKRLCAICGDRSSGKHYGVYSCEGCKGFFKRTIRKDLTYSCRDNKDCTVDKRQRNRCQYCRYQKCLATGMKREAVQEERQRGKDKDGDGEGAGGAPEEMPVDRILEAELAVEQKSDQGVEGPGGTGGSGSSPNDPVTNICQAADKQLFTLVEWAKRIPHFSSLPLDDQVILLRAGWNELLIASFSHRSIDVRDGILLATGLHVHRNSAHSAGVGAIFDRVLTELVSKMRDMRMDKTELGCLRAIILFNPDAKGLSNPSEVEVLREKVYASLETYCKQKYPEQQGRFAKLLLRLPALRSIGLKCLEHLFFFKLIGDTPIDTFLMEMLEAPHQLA

Regarding `Nc1ccnc(=O)[nH]1`, the call in experiment [1], in experiment [2], in experiment [3], in experiment [4] and in experiment [5] was inactive.
For `Nc1ccc(C(=O)OCCCOC(=O)c2ccc(N)cc2)cc1`, the outcome in experiment [1] and in experiment [7] was inactive. The half-maximal activity concentration (AC50) is 33.4 µM (active) in experiment [2] and 19.6 µM (active) in experiment [6].
`COc1ccc(-c2coc3cc(O)cc(O)c3c2=O)cc1`: the AC50 in experiment [1] is 7.31 µM (active); in experiment [2], 27.1 µM (active); in experiment [6], 26.6 µM (active). The outcome in experiment [8], in [9], in experiment [10], in experiment [11] and in [7] was inactive.
For `COC(=O)CC(C)CCC=C(C)C` (configuration not stated), the compound was called inactive in experiment [1], in experiment [2], in [6], in [3], in experiment [11] and in [5].
Turning to `CCCCCCCCCCCC(=O)OCC`, the call in experiment [1], in experiment [2], in experiment [10], in experiment [4] and in experiment [5] was inactive.
Take `CCCCCCCC(=O)OCC(COC(=O)CCCCCCC)OC(=O)CCCCCCC`: the call in [1], in experiment [2] and in experiment [7] was inactive.
Turning to `C=C(C)C(=O)OCCOC(=O)C(=C)C`, the compound was called inactive in [12], in [8], in experiment [9], in experiment [6], in [10] and in experiment [3]. The compound was classed as inactive in experiment [11] and in [5]. The AC50 in experiment [2] was 62.2 µM (active).
`[Cl][Sc]([Cl])[Cl]`: the outcome in experiment [1], in [9], in experiment [6], in experiment [10], in experiment [4] and in experiment [7] was inactive.
Regarding `CCCCCCCCCCCCCC(=O)OC(C)C`, the outcome in [1], in [8], in experiment [9], in [2], in experiment [6] and in [10] was inactive. The outcome in experiment [11], in [5] and in experiment [7] was inactive.
Regarding `CCC(C)(O)CCCC(C)C` (configuration not stated), the outcome in [1], in experiment [2], in experiment [6], in experiment [11], in experiment [5] and in [7] was inactive.
In the case of `CC(=O)OC/C=C(/C)CCC=C(C)C`, the outcome in experiment [1], in experiment [9], in experiment [2], in experiment [6], in [3] and in [11] was inactive. Besides, in experiment [5], the call was inactive.
As for `CC1C(C)(C)C2=C(C(=O)CCC2)C1(C)C` (configuration not stated), the result in [1], in experiment [8], in experiment [9], in experiment [2], in experiment [10] and in experiment [11] was inactive. Besides, the figures for the AC50 in [6] and in [5] were 7.68 µM (active) and 87.6 µM (active), respectively.
On to `O=C(O)C1CCC(C(=O)O)CC1` (configuration not stated), for which the call in [1] and in [5] was inactive.
As to `CN(C)Cc1cc(CN(C)C)c(O)c(CN(C)C)c1`, the call in experiment [1], in experiment [8], in experiment [2], in experiment [6] and in experiment [7] was inactive.
Take `CCCCOCCOC(=O)COc1ccc(Cl)cc1Cl`: the call in [1], in experiment [2] and in experiment [3] was inactive.
In the case of `COC(Cc1ccccc1)OC`, the outcome in [1], in [2], in experiment [3], in [4] and in [7] was inactive.
Regarding `CC(=O)c1ccccc1O`, the compound was classed as inactive in [1], in experiment [2], in [6], in experiment [11] and in experiment [5].
In the case of `CC1=CCC2CC1C2(C)C` (configuration not stated), the compound was called inactive in experiment [1], in experiment [8], in [9], in experiment [6], in [10] and in experiment [3]. For the same compound, the compound was called inactive in experiment [5].
Consider `CC(=O)c1ccc(S(=O)(=O)NC(=O)NC2CCCCC2)cc1`, for which the compound was classed as inactive in experiment [1], in experiment [9], in [2], in [6], in experiment [10] and in [4].
With `O=C(OCc1ccccc1)c1ccc(O)cc1`, the compound was classed as inactive in [1], in experiment [11] and in [5]. Besides, the AC50 was 49.9 µM (active) in experiment [2] and 63.2 µM (active) in [6].
`CC(=O)OCC=C(C)C`: the compound was classed as inactive in experiment [1], in experiment [9], in experiment [2], in experiment [6], in experiment [11] and in [5]. Moreover, the result in experiment [7] was inactive.
For the compound `O=C(Nc1ccccc1)c1cc(Cl)ccc1O`, the call in experiment [1], in experiment [8], in experiment [9], in experiment [6], in experiment [10] and in experiment [11] was inactive. Also, the compound was classed as inactive in experiment [5] and in [7]. Further, the half-maximal activity concentration (AC50) in [2] was 13 µM (active).
Turning to `O=S(=O)(O)c1ccc(N=Nc2c(O)ccc3ccccc23)cc1`, the result in experiment [1], in experiment [8], in experiment [9], in [2], in [10] and in [4] was inactive. Also, the outcome in experiment [11] and in experiment [5] was inactive.
In the case of `O=C1CCCCC1C1CCCCC1` (configuration not stated), the compound was classed as inactive in experiment [1], in [8], in [9], in experiment [2], in experiment [10] and in experiment [3]. Also, the compound was classed as inactive in experiment [11] and in experiment [5]. Moreover, the half-maximal activity concentration (AC50) in [6] is 41.2 µM (active).

The values above are taken from PubChem BioAssay (EPA / NIEHS).
